Among all 340,000 compounds or so, about 2,500 (0.74%) were called active.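 The calls were made as follows: active = inhibition above about 55% (limit read from the data); inactive = the rest.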 The full list was thinned out, with actives kept by preference.

The nature of this experiment: blockers of Gli reporter signaling – luciferase luminescence, Sufu-KO-LIGHT cells, uHTS, primary screen (AID 588413).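 Also: 0% = DMSO-treated cells and 100% = wells with medium but no cells.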 The following applies: Sufu-KO-LIGHT fibroblasts, at 5 µM, hits give high values.
Broadly, the inhibition is the relative decrease from the control value, in per cent. Take `Cc1c(NC(=O)CSc2cccc3cccnc23)c(=O)n(-c2ccccc2)n1C`: the inhibition is 8.55% (inactive).
On to `CC(=O)c1ccc(S(=O)(=O)NCCC(=O)N2CCN(c3ccccn3)CC2)cc1`, for which the inhibition was -5.24% (inactive).
To `Cc1ccc2c(=O)cc(C(=O)NCCc3ccc(S(N)(=O)=O)cc3)oc2c1C` belongs -18.4% (inactive).
To `CC1(C)CC(N2CCN(C(c3ccccc3)c3ccccc3)CC2)=CC(=[N+]2CCCCC2)C1` belongs 89.2% (active); to `O=C1NNC(c2ccccc2)=N/C1=C\c1ccc(Cl)cc1`, 5.34% (inactive).
In the case of `COc1cccc(/C=N/Nc2ccc(S(=O)(=O)Nc3ccccc3C(=O)O)cc2[N+](=O)[O-])c1O` it was 6.14% (inactive).
For `Cc1cc(C)c(NC(=O)CSc2nc3ccncc3[nH]2)c(C)c1`, the inhibition is -7.29% (inactive).
Consider `CCOC(=O)c1c(C)[nH]c2c1-c1ccccc1C(=O)C2=O`, for which the inhibition is 95.8% (active).
To `Nc1nc(SCC(=O)Nc2ccc(Cl)c([N+](=O)[O-])c2)n[nH]1` belongs -5.39% (inactive); to `COc1ccccc1N1CCN(Cc2ccc(OC)c3ccccc23)CC1`, 10.6% (inactive).
Consider `CC(C)c1ccc(S(=O)(=O)N2CCN(C(=O)c3ccc(N4CCCC4)c([N+](=O)[O-])c3)CC2)cc1`, for which the inhibition is -1.24% (inactive).
Take `CC1CCCN(CC(O)COCc2ccccc2)C1` (stereo unspecified): the inhibition is 12.2% (inactive).
On to `O=C(CN1CCN(S(=O)(=O)c2cc(Cl)ccc2Cl)CC1)c1ccc(O)c(O)c1`, for which the inhibition was 58.2% (active).
To `O=c1ccc2c(-c3ccccc3S(=O)(=O)O)c3ccc(O)c(O)c3oc-2c1O` belongs 9.16% (inactive).
Consider `CCOC(=O)C(CO)NC(=O)C1(NC(C)=O)CCCC1` (stereo unspecified), for which the inhibition was -2.14% (inactive).
Consider `Cc1ccccc1C1=N/C(=C/c2cccnc2)C(=O)O1`, for which the inhibition is -7.01% (inactive).
In the case of `COc1ccc(CNC(=O)CN(c2ccc(OC)c(Cl)c2)S(=O)(=O)c2ccc(C)cc2)cc1` it was -11.6% (inactive); in that of `O=C(Nc1cc2c3c(c1)C1CCCC1CN3CC1CCCC21)c1ccc([N+](=O)[O-])cc1` (stereo unspecified), 72.5% (active).
To `COc1ccc(/C=N/N=C2/C(=O)Nc3ccccc32)cc1O` belongs 58.7% (active); to `COc1ccc(N2C(=O)/C(=C\c3ccco3)N=C2SCC(N)=O)cc1Cl`, 5.71% (inactive); to `CC1OC2C(OC1C)N(S(C)(=O)=O)CCN2S(C)(=O)=O` (stereo unspecified), -7.55% (inactive).
In the case of `CCOc1ccc2nc(N(CCCN(C)C)C(=O)c3ccc(C(=O)c4ccccc4)cc3)sc2c1` it was 65.2% (active); in that of `N#Cc1cccc(NC(=O)C2CCCN(C(=O)c3ccc(Cl)cc3)C2)c1` (stereo unspecified), 0.96% (inactive).
As to `O=C(C[C@H]1C/C=C\C[C@@H](NC(=O)OCC2c3ccccc3-c3ccccc32)C(=O)O[C@@H](c2ccccc2)CNC1=O)N[C@H](CO)Cc1ccccc1`, the inhibition is 60.2% (active).
To `Cc1ccc(-n2c(SCC(=O)N/N=C/C=C/c3ccccc3[N+](=O)[O-])nc3ccccc3c2=O)cc1` belongs 14.2% (inactive); to `CCN(CC(=O)Nc1c(F)cccc1F)C(=O)c1ccc(Sc2nncn2C)c([N+](=O)[O-])c1`, 31.3% (inactive); to `O=C(Cn1cc(C(=O)C2CC2)c2ccccc21)Nc1ccccc1Cl`, 60.8% (active).
For the molecule `CCC(NC(=O)C1CCCC1)c1ccc(C)cc1` (stereo unspecified), the inhibition is -10.2% (inactive).
To `COc1cc(C(F)(F)F)nc2c(Br)c(C(C)(C)C)nn12` belongs 4.44% (inactive); to `O=C(CN1CCCCC1)NC(=O)Nc1ccccc1F`, -7.73% (inactive).
To `CCOc1ccc(NS(=O)(=O)c2ccc(C)c(C(N)=O)c2)cc1` belongs 29.7% (inactive); to `COc1ccc(OC)c(/C=N/NC(=O)c2ccc[n+](CC(=O)c3ccccc3)c2)c1`, 91.4% (active).
Regarding `Cc1ccc(S(=O)(=O)c2cc3c(=O)n4cccc(C)c4nc3n(CCc3ccccc3)c2=N)cc1C`, the inhibition was 1.35% (inactive).
Take `CC(=O)c1ccc(Oc2cc(C)nc(-n3nc(C)cc3C)n2)cc1`: the inhibition was 30.8% (inactive).
With `CCc1nnc(NC(=O)CCN(c2ccc(C)cc2)S(=O)(=O)c2ccccc2)s1`, the inhibition was -7.2% (inactive).
In the case of `O=C(O)C(c1cccs1)C1(O)CCCCC1` (stereo unspecified) it was 6.95% (inactive); in that of `O=C(c1cc(COc2ccc(F)c(F)c2)on1)N1CCOCC1`, -41.7% (inactive).
Consider `COc1ccc(CC(=O)NCC(=O)N/N=C/c2cc(Br)ccc2OC)cc1`, for which the inhibition was -1.49% (inactive).
To `CCOc1cc(C2/C(=C(/O)c3ccc(S(=O)(=O)N4CCCCC4)cc3)C(=O)C(=O)N2CCOC)ccc1O` (stereo unspecified) belongs -6.41% (inactive); to `Cc1cc(C(=O)CSc2nc(N)cc(=O)[nH]2)c(C)n1CCc1ccc(Cl)cc1`, 0.27% (inactive); to `O=C(NC(Nc1nc2ccc([N+](=O)[O-])cc2s1)(C(F)(F)F)C(F)(F)F)c1ccccc1`, 87.4% (active).
In the case of `COCCN(Cc1ccccc1)C(=O)Cc1ccc(S(=O)(=O)N2CCOCC2)s1`, the inhibition was 4.55% (inactive).
In the case of `NC(=S)NN=C1CCCC(C(F)(F)F)C1` (stereo unspecified) it was 4.43% (inactive); in that of `CCN1/C(=C/C(=S)Nc2ccccc2)Sc2ccccc21`, 67.6% (active); in that of `Cc1ccc(-n2ncc3c(=O)n(-c4ccc(C)c(C)c4)c(-c4ccco4)nc32)cc1`, 4.8% (inactive).
As for `CCOC(=O)c1[nH]c2ccccc2c1N=C(C)N(CC)CC`, the inhibition is 4.83% (inactive).
To `CC(C)N(C(=O)CN1CCN(S(=O)(=O)c2ccc(Br)s2)CC1)C(C)C` belongs -1.96% (inactive); to `COc1cccc(/C=N/NC(=O)CNC(=O)c2ccc(S(=O)(=O)N3CCOCC3)cc2)c1OC`, 3.3% (inactive); to `COc1cccc2cc(C(N)=O)/c(=N\NC(=O)c3ccccc3)oc12`, 61.3% (active).
For the molecule `COc1cccc(Oc2ccc(N)cc2)c1`, the inhibition is -23.1% (inactive).
For `Cc1ccccc1NC(=O)Cn1cc(C(=O)C2CC2)c2ccccc21`, the inhibition is -3.91% (inactive).
Turning to `CCOC(=O)C1=C(C)c2ccccc2OC1(C)C(=O)OCC` (stereo unspecified), the inhibition is -1.26% (inactive).
With `O=C(NCCCNC(=O)NC1CCCCC1)NC1CCCCC1`, the inhibition is 0.18% (inactive).
In the case of `CSc1ncccc1C(=O)Nc1nc2ccc(F)cc2s1` it was 56.9% (active).
In the case of `CCC1CCCCN1C(=O)CSc1nc2c(c(=O)n1C)SC(C)C2` (stereo unspecified) it was 1.3% (inactive).
`CCCC1=Nc2cc(C(=O)NCCN3CCCC3)ccc2Sc2ccccc21`: the inhibition is 18.7% (inactive).
In the case of `Cc1ccc(N2C(=O)C3C4C=CC(CC4)C3C2=O)cc1Cl` (stereo unspecified), the inhibition was 6.68% (inactive).
In the case of `CCC(=O)N1CCc2cc(Br)c(S(=O)(=O)NCCN3CCCCC3CC)cc21` (stereo unspecified) it was -20.7% (inactive); in that of `COc1cc(/C=N/NC(=O)c2cc(-c3ccccc3C)nc3ccccc23)cc(OC)c1O`, 3.09% (inactive).
On to `C=CCn1c(Oc2ccc(C(=O)OC)cc2)nc2c1c(=O)n(C)c(=O)n2C`, for which the inhibition is 1.23% (inactive).
In the case of `CCN(CC)CCCC(C)n1c2nc(=O)[nH]c(=O)c-2nc2cc(Cl)ccc21` (stereo unspecified) it was 83.6% (active); in that of `Cn1cnc2c1c(=O)n(Cc1ccccc1C#N)c(=O)n2C`, 6.5% (inactive); in that of `COc1ccccc1CNC(=O)C1CCN(S(C)(=O)=O)CC1`, -3.13% (inactive).
To `COc1ccc(C(=O)OCC(=O)NCC2CCCO2)cc1[N+](=O)[O-]` (stereo unspecified) belongs -0.12% (inactive); to `CCN(CC)CCNC(=O)c1ccc(NC(=O)c2cc(-c3ccncc3)nc3ccccc23)cc1`, 64.3% (active); to `CNC(=O)c1ccsc1NC(=O)c1ccc(S(=O)(=O)N2CCc3ccccc32)cc1`, 5.3% (inactive).
In the case of `c1ccc(-n2nnnc2N2CCOCC2)cc1` it was 94.8% (active); in that of `Cc1ccc(S(=O)(=O)NCCC(c2ccccc2)c2ccccc2)cc1C(=O)O`, -19.2% (inactive).
For `COc1ccc(S(=O)(=O)Nc2ccccc2C(=O)N2CCCC2)cc1C`, the inhibition is -10.7% (inactive).
In the case of `O=[N+]([O-])c1cc([N+](=O)[O-])c(Oc2cc(F)cc(F)c2F)cc1NN1CCCCC1` it was -2.49% (inactive).
To `O=C(CCN1CCCO1)N1CCCC(N2CCN(c3cccc(C(F)(F)F)c3)CC2)C1` (stereo unspecified) belongs 8.15% (inactive); to `Cc1ccc2nc(-c3ccc(Br)cc3)cn2c1`, 20.9% (inactive).
In the case of `Cc1ccc(C(=O)C(=S)N2CCOCC2)cc1` it was -12.9% (inactive); in that of `CCCn1c2ccccc2c2cnn(CC(=O)NCCCN3CCCCC3CC)c(=O)c21` (stereo unspecified), 12.7% (inactive).
For the molecule `Cc1ccc(N=Cc2c(O)n(-c3nccs3)c(=O)c3ccccc23)c(C)c1`, the inhibition was -4.34% (inactive).
In the case of `Cc1ccc(S(=O)(=O)NC(C)C(=O)Nc2ccccc2C(=O)N2CCCC2)cc1` (stereo unspecified) it was 95% (active); in that of `COc1cc(-c2nc(S(=O)(=O)c3ccc(Cl)cc3)c(N(C)C)o2)cc(OC)c1OC`, 7.51% (inactive); in that of `Cc1nc2nc[nH]n2c(=O)c1C/C=C/c1ccccc1`, 26.2% (inactive).
In the case of `Cc1cccc(NC(=O)C2CCCN2S(=O)(=O)c2ccc(F)cc2)c1C` (stereo unspecified) it was 10.9% (inactive); in that of `CCCOc1ccc(Cn2c(O)cc(=O)[nH]c2=O)cc1`, 9.29% (inactive).
In the case of `C[C@H](CO)N1C[C@H](C)[C@@H](CN(C)Cc2ccc(-c3ccccc3)cc2)Oc2ccc(NC(=O)Cn3cnnn3)cc2C1=O` it was -7.22% (inactive); in that of `O=C(C(c1ccccc1)c1ccccc1)N1CCN(CC(O)COc2ccccc2)CC1` (stereo unspecified), 3.62% (inactive); in that of `O=c1c2ccccc2nc2n1C(CSCc1cccc(C(F)(F)F)c1)CS2` (stereo unspecified), 65.9% (active).
Turning to `O=C(O)CCCn1c(=O)c2cccn2c2ccc(F)cc21`, the inhibition was 4.96% (inactive).
In the case of `Cc1cc(C)c(C=NNc2nc3c([nH]2)c(=O)n(C)c(=O)n3C)c(C)c1` it was 1.9% (inactive); in that of `CNS(=O)(=O)c1ccc(NC(=O)C2CC(=O)N(c3ccc(Cl)cc3)C2)cc1` (stereo unspecified), -4% (inactive).

For the origin of these results see PubChem BioAssay AID588413 (Sanford-Burnham Center for Chemical Genomics, 2011).
